Data taken from paper PMC13083723 (Patterns, 2026).
The campaign covered roughly 5,400 compounds. About 190 (3.5%) showed an effect of 50% or more. The sample as a whole holds a higher share of strong results than the screen did.

The compounds below were run on Vero-E6 (assay: primary screen, phospholipidosis by LipidTOX staining; higher = more effect of the substance). Conditions: 10 µM.
Experimental: To measure drug-induced PLD in Vero-E6 cells, we used the HCS LipidTOX Red Phospholipidosis Detection Reagent (Invitrogen, #H34351), which is non-toxic to cell growth and remains well retained after aldehyde fixation. In this setup, compounds (at 10 μM concentration) and controls (amiodarone: 10 μM concentration; DMSO: 0.1 v/v %) were added to clear-bottom, 384-well plates (PhenoPlate 384-well, black, optically clear flat bottom, tissue-culture treated, Revvity #6057302) using the Echo Liquid Handler (Labcyte).

| Structure (SMILES) | result_ITMP [%] |
| --- | --- |
| Cn1cnc2nc(O)nc(O)c21 | 0.82 |
| COc1cc(N2CCC(N(C)C)CC2)ccc1Nc1ncc(Cl)c(Nc2ccccc2P(C)(C)=O)n1 | 51.8 |
| CCN(CC)CCOc1ccccc1C(=O)CCc1ccccc1 | 30.6 |
| C=C1/C(=C\C=C2/CCC[C@]3(C)[C@@H]([C@H](C)CCCC(C)(C)O)CC[C@@H]23)C[C@@H](O)C[C@@H]1O | -1.95 |
| CN(C)CCCn1cc(C2=C(c3c[nH]c4ccccc34)C(=O)NC2=O)c2ccccc21 | -0.11 |
| CC1(C)CC[C@]2(NC(=O)C(C)(F)F)CC[C@]3(C)C(C(=O)C=C4[C@@]5(C)C=C(C#N)C(=O)C(C)(C)[C@@H]5CC[C@]43C)C2C1 (some centres unmarked) | -22.1 |
| O=C([O-])C(O)C(O)C(O)C(O)CO (centres unmarked) | -6.08 |
| Cc1ccc(C(=O)C(C)CN2CCCCC2)cc1 (centres unmarked) | -4.52 |
| c1ccc(CNc2nc(NCc3ccccc3)c3ccccc3n2)cc1 | 58.9 |
| CN(C)CCOc1ccc(/C(=C(/CCCl)c2ccccc2)c2ccccc2)cc1 | 20.4 |
| CC[C@H](C)[C@H](NC(=O)[C@H](CCC(=O)O)NC(=O)[C@H](CCC(=O)O)NC(=O)[C@H](Cc1ccccc1)NC(=O)[C@H](CC(=O)O)NC(=O)CNC(=O)[C@H](CC(N)=O)NC(=O)CNC(=O)CNC(=O)CNC(=O)CNC(=O)[C@@H]1CCCN1C(=O)[C@H](CCCNC(=N)N)NC(=O)[C@@H]1CCCN1C(=O)[C@H](N)Cc1ccccc1)C(=O)N1CCC[C@H]1C(=O)N[C@@H](CCC(=O)O)C(=O)N[C@@H](CCC(=O)O)C(=O)N[C@@H](Cc1ccc(O)cc1)C(=O)N[C@@H](CC(C)C)C(=O)O | 0.65 |
| CSc1ccc2c(c1)C(N1CCN(C)CC1)Cc1ccccc1S2 (centres unmarked) | 79.9 |
| Cc1ccc(C(=O)Nc2cccc(C(F)(F)F)c2)cc1Nc1nc(-c2cccnc2)nc2c1cnn2C | -4.6 |
| COc1ccc(NC(=O)c2ccc(-c3ccc(-c4noc(C)n4)cc3C)cc2)cc1OCCN(C)C | 81.5 |
| CC(=O)C1=C(O)[C@]2(C)C(=CC1=O)Oc1c(C(C)=O)c(O)c(C)c(O)c12 | -3.21 |
| CN1CCN(c2nc3ccccc3nc2Cl)CC1 | 5.5 |
| O=C(O[C@H]1CN2CCC1CC2)N(Cc1cc(F)c(F)c(F)c1)c1cccc(F)c1 | 71.4 |
| N[C@H]1CC[C@H](N[C@@H]2C[C@H]2c2ccccc2)CC1 | 65.7 |
| CC1(COc2ccc3c(c2)ncn3-c2ccc3cccc(N4CCC(N)CC4)c3n2)COC1 | 64.2 |
| O=C([O-])[C@H](CC(=O)N1C[C@H]2CCCC[C@H]2C1)Cc1ccccc1 | -4.71 |
| CO/N=C(/C(=O)N[C@@H]1C(=O)N2C(C(=O)[O-])=C(CSc3nc(=O)c([O-])nn3C)CS[C@H]12)c1csc(N)n1 | -8.18 |
| CO/N=C(\C(=O)N[C@@H]1C(=O)N2C(C(=O)[O-])=CCS[C@H]12)c1csc(N)n1 | -1.89 |
| N#Cc1cc(CN2CCC(Nc3ncnc4sc(Cl)cc34)CC2)ccc1F | 18.7 |
| Cn1ncnc1COc1nn2c(-c3cc(F)ccc3F)nnc2cc1C(C)(C)C | -6.83 |
| C[C@]12CCC(=O)C=C1CCC1C2CC[C@@]2(C)C1CC[C@@H]2O (some centres unmarked) | 2.46 |
| CC1(C)CC[C@]2(C(=O)O)CC[C@]3(C)[C@H](C(=O)C=C4[C@@]5(C)C=C(C#N)C(=O)C(C)(C)[C@@H]5CC[C@]43C)[C@@H]2C1 | -1.94 |
| O=C(O)CCc1nc2ccccc2[nH]1 | -0.69 |

| Structure (SMILES) | result_ITMP [%] |
| --- | --- |
| Nc1ncnc2c1ncn2C1OC2COP(=O)([O-])OC2C1O (centres unmarked) | -10.8 |
| C[C@]12CC[C@H](O)C[C@H]1CC[C@@H]1[C@@H]2CC[C@]2(C)[C@@](O)(c3ccoc3)CC[C@]12O | -7.29 |
| CN(C)CCOC1=Cc2ccccc2Sc2ccc(Cl)cc21 | 13.9 |
| O=C(NC1CCN(CCc2c[nH]c3ccccc23)CC1)c1ccccc1 | 6.62 |
| COC(=O)N[C@H](C(=O)N1CCC[C@H]1c1ncc(-c2ccc3c(c2)O[C@@H](c2ccccc2)n2c-3cc3cc(-c4cnc([C@@H]5CCCN5C(=O)[C@@H](NC(=O)OC)C(C)C)[nH]4)ccc32)[nH]1)C(C)C | 3.24 |
| CCCCCCCCCCC(=O)O[C@H]1CC[C@H]2[C@@H]3CCC4=CC(=O)CC[C@]4(C)[C@H]3CC[C@]12C | 0.88 |
| Nc1cccc(CNC(=O)c2ccc(Oc3ccc(OCc4cccc(F)c4)cc3)nc2)c1 | -1.49 |
| COc1cc(N2CCC(N)CC2)ccc1Nc1ncc(Cl)c(-c2c[nH]c3ccccc23)n1 | 15.8 |
| C[C@H](N)Cn1ccc2cc(F)c(Cl)cc21 | 50.7 |
| NC[C@@](O)(c1ccc(Cl)cc1)c1ccc(-c2cn[nH]c2)cc1 | 63.1 |
| C[C@H](CCC(=O)O)[C@H]1CC[C@H]2[C@@H]3CC[C@@H]4C[C@H](O)CC[C@]4(C)[C@H]3C[C@H](O)[C@]12C | 0.11 |
| CN(C)CC/C=C1/c2ccccc2COc2ccccc21 | 41.1 |
| CN(C)C(=O)C(CCN1CCC(O)(c2ccc(Cl)cc2)CC1)(c1ccccc1)c1ccccc1 | 67.2 |
| Cc1ccc(OC[C@@H](O)[C@H](C)NC(C)C)c2c1CCC2 (racemic) | 10.4 |
| COCCCOc1ccnc(CS(=O)c2nc3ccccc3[n-]2)c1C (centres unmarked) | -0.77 |
| O=C(N[C@H]1CN2CCC1CC2)c1cnc2ccsc2c1O | -2.55 |
| Nc1nc2c(c(N3CCNCC3)n1)CCC1=C2[C@@H]2CCCC[C@@H]2O1 | 70.7 |
| c1ccc(Oc2nc(NC3CCCCC3)c3nc[nH]c3n2)cc1 | -2.48 |
| CNC(=O)c1ccccc1Nc1cc(Nc2ccc(N3CCOCC3)cc2OC)ncc1C(F)(F)F | 10.6 |
| N=C(N)NCCC[C@@H](NC(=O)[C@@H]1CCCN1C(=O)[C@@H]1CSSC[C@H](N)C(=O)N[C@@H](Cc2ccc(O)cc2)C(=O)N[C@@H](Cc2ccccc2)C(=O)N[C@@H](CCC(N)=O)C(=O)N[C@@H](CC(N)=O)C(=O)N1)C(=O)NCC(N)=O | -1.55 |
| CC(C)c1nc(N(C)S(C)(=O)=O)nc(-c2ccc(F)cc2)c1/C=C/[C@@H](O)C[C@@H](O)CC(=O)[O-] | -8.19 |
| C1Cc2[nH]nc(-c3nnn[nH]3)c2C1 | -1.64 |
| C[C@H](CCC(=O)NCCS(=O)(=O)O)[C@H]1CC[C@H]2[C@@H]3[C@@H](O)C[C@@H]4C[C@H](O)CC[C@]4(C)[C@H]3CC[C@]12C | 3.34 |
| c1ccc2c(CCNc3ccc(Nc4ccncc4)cc3)c[nH]c2c1 | 74 |
| CN1CCC(=C2c3ccccc3Sc3ccccc32)CC1 | 44.9 |
| O=C1[C@@H]2[C@H]3CC[C@H](C3)[C@@H]2C(=O)N1CCCCN1CCN(c2ncccn2)CC1 | -0.39 |
